# Measurements reported in the supplement of paper PMC8728848.
# Shown is part of a subset that was picked to be rich in the strongest signals.
# B1: SfaEH (Escherichia coli), Q1RDG5 (protein)
# chain: LLCRNNQTGQVFNSGDTSFRVNVSPVVQYDKSISVLDLSQLVSCQNEDSTGQNYDYLKILKGSGFSPALDTKTYGRLDFTSRPTGYARQLPLQFDLQVTEAFYQYGVWKPFPAKLYLYPAPGVFGKVINNGDLLATLYVNKFSTKGQEAGERNFTWRFYATNDVYIQTGTCRVSSNNVKVDLPSYPGGPVTVPLTVRCDQTQSVSYTLSGPVTGSGNTVFANTAASGSGGVGIQLSDNVGPVPAGQPRSLGQVGSSPVSLGLKASYALTGQASPTPGAVQSVINVTFSYN
# Tests used:
# Experiment in all cases: glycan array binding signal (z-score within array); higher = stronger binding
# Details in all cases: glycan notation: IUPAC condensed, linker removed
# [1] = molecular target: Glc(a1-4)Glc(a1-4)Glc(a1-4)Glc
# Summary of the method: (§1)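 Glycan array data came from 3228 arrays in the Consortium for Functional Glycomics database, and only arrays with an available protein sequence were kept. Glycan names were put into IUPAC-condensed notation, and columns mapping to the same glycan were averaged. The binding signal is a within-array Z-score, averaged across arrays of one protein sequence run at different concentrations or buffers and across linkers. A negative Z-score can be read as non-binding.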
# [2] = molecular target: GlcNAc(a1-4)Gal(b1-3)GlcNAc
# Summary of the method: as §1
# [3] = molecular target: GlcNAc(a1-4)Gal(b1-4)GlcNAc(b1-3)Gal(b1-4)Glc
# Summary of the method: as §1
# [4] = molecular target: GlcNAc(b1-2)Man(a1-3)[GlcNAc(b1-2)Man(a1-6)]Man(b1-4)GlcNAc(b1-4)GlcNAc
# Summary of the method: as §1
# [5] = molecular target: GlcNAc(b1-2)[GlcNAc(b1-6)]Man(a1-6)[GlcNAc(b1-2)Man(a1-3)]Man(b1-4)GlcNAc(b1-4)GlcNAc
# Summary of the method: as §1
# [6] = molecular target: GlcNAc(b1-3)Gal(b1-4)GlcNAc(b1-2)[GlcNAc(b1-3)Gal(b1-4)GlcNAc(b1-6)]Man(a1-6)[GlcNAc(b1-3)Gal(b1-4)GlcNAc(b1-2)Man(a1-3)]Man(b1-4)GlcNAc(b1-4)GlcNAc
# Summary of the method: as §1
# [7] = molecular target: GlcNAc(b1-3)Gal(b1-4)GlcNAc(b1-3)[GlcNAc(b1-3)Gal(b1-4)GlcNAc(b1-3)]GalNAc
# Summary of the method: as §1
# [8] = molecular target: Man(a1-2)Man(a1-3)[Man(a1-2)Man(a1-6)]Man(a1-6)[Man(a1-2)Man(a1-2)Man(a1-3)]Man
# Summary of the method: as §1
# [9] = molecular target: Man(b1-4)GlcNAc
# Summary of the method: as §1
# [10] = molecular target: Neu5Ac(a2-3)Gal(b1-3)GlcNAc(b1-2)Man(a1-3)[Neu5Ac(a2-3)Gal(b1-3)GlcNAc(b1-2)Man(a1-6)]Man(b1-4)GlcNAc(b1-4)GlcNAc
# Summary of the method: as §1
# [11] = molecular target: Neu5Ac(a2-3)Gal(b1-3)GlcNAc(b1-4)Gal(b1-4)Glc
# Summary of the method: as §1
# [12] = molecular target: Neu5Ac(a2-3)Gal(b1-4)GlcNAc(b1-3)Gal(b1-4)GlcNAc(b1-3)Gal(b1-4)GlcNAc
# Summary of the method: as §1
# [13] = molecular target: Neu5Ac(a2-3)Gal(b1-4)GlcNAc(b1-6)[Gal(b1-3)]GalNAc
# Summary of the method: as §1
# [14] = molecular target: Neu5Ac(a2-3)Gal(b1-4)[Fuc(a1-3)]GlcNAc(b1-3)Gal(b1-4)[Fuc(a1-3)]GlcNAc(b1-3)Gal(b1-4)[Fuc(a1-3)]GlcNAc
# Summary of the method: as §1
# [15] = molecular target: Neu5Ac(a2-3)[Neu5Ac(a2-6)]GalNAc
# Summary of the method: as §1
# [16] = molecular target: Neu5Ac(a2-6)Gal(b1-4)GlcNAc(b1-2)[Neu5Ac(a2-6)Gal(b1-4)GlcNAc(b1-6)]Man(a1-6)[Neu5Ac(a2-6)Gal(b1-4)GlcNAc(b1-2)Man(a1-3)][GlcNAc(b1-4)]Man(b1-4)GlcNAc(b1-4)GlcNAc
# Summary of the method: as §1
# [17] = molecular target: Neu5Ac(a2-6)Gal(b1-4)GlcNAc(b1-3)Gal(b1-3)GlcNAc
# Summary of the method: as §1
# [18] = molecular target: Neu5Ac(a2-6)Gal(b1-4)GlcNAc(b1-3)Gal(b1-4)GlcNAc(b1-6)[Gal(b1-3)]GalNAc
# Summary of the method: as §1
# [19] = molecular target: Neu5Ac(a2-6)Gal(b1-4)GlcNAc(b1-3)Gal(b1-4)[Fuc(a1-3)]GlcNAc(b1-3)Gal(b1-4)[Fuc(a1-3)]GlcNAc
# Summary of the method: as §1
# [20] = molecular target: Neu5Ac(a2-6)Gal(b1-4)GlcNAc(b1-3)[Neu5Ac(a2-6)Gal(b1-4)GlcNAc(b1-6)]GalNAc
# Summary of the method: as §1
# [21] = molecular target: Neu5Ac(a2-6)Gal(b1-4)GlcNAc(b1-6)[Gal(b1-3)]GalNAc
# Summary of the method: as §1
# [22] = molecular target: Neu5Ac(a2-6)GlcNAc(b1-4)GlcNAc
# Summary of the method: as §1
# [23] = molecular target: Neu5Ac(a2-6)GlcNAc(b1-4)GlcNAc(b1-4)GlcNAc
# Summary of the method: as §1
# [24] = molecular target: Neu5Ac(a2-8)Neu5Ac(a2-3)Gal(b1-4)Glc
# Summary of the method: as §1
# [25] = molecular target: Neu5Ac(a2-8)Neu5Ac(a2-8)Neu5Ac(a2-3)Gal(b1-4)Glc
# Summary of the method: as §1
# [26] = molecular target: Neu5Ac(a2-8)Neu5Gc(a2-3)Gal(b1-4)GlcNAc
# Summary of the method: as §1
# [27] = molecular target: Neu5Gc(a2-3)Gal(b1-4)GlcNAc(b1-3)Gal(b1-4)GlcNAc(b1-2)Man(a1-3)[Neu5Gc(a2-3)Gal(b1-4)GlcNAc(b1-3)Gal(b1-4)GlcNAc(b1-2)Man(a1-6)]Man(b1-4)GlcNAc(b1-4)GlcNAc
# Summary of the method: as §1
# [28] = molecular target: Neu5Gc(a2-8)Neu5Gc(a2-6)Gal(b1-4)GlcNAc
# Summary of the method: as §1
binder,measurement,setting,value
B1,glycan array binding signal (z-score),[1],-0.651
same,glycan array binding signal (z-score),[2],-0.403
same,glycan array binding signal (z-score),[3],-0.748
same,glycan array binding signal (z-score),[4],0.345
same,glycan array binding signal (z-score),[5],-0.668
same,glycan array binding signal (z-score),[6],2.3
same,glycan array binding signal (z-score),[7],0.026
same,glycan array binding signal (z-score),[8],0.008
same,glycan array binding signal (z-score),[9],-0.49
same,glycan array binding signal (z-score),[10],-0.547
same,glycan array binding signal (z-score),[11],-0.421
same,glycan array binding signal (z-score),[12],7.11
same,glycan array binding signal (z-score),[13],2.32
same,glycan array binding signal (z-score),[14],0.9
same,glycan array binding signal (z-score),[15],3.69
same,glycan array binding signal (z-score),[16],-0.534
same,glycan array binding signal (z-score),[17],-0.233
same,glycan array binding signal (z-score),[18],0.079
same,glycan array binding signal (z-score),[19],-0.154
same,glycan array binding signal (z-score),[20],2.22
same,glycan array binding signal (z-score),[21],0.841
same,glycan array binding signal (z-score),[22],-0.508
same,glycan array binding signal (z-score),[23],1.19
same,glycan array binding signal (z-score),[24],0.69
same,glycan array binding signal (z-score),[25],0.437
same,glycan array binding signal (z-score),[26],-0.786
same,glycan array binding signal (z-score),[27],-0.442
same,glycan array binding signal (z-score),[28],2.33
